# Bioassay records: PubChem, Broad Institute
# NOMO-1 viab – STK33 inhibitor candidate reducing NOMO-1 cell viability; NOMO-1 AML viability, CellTiter-Glo luminescence, 72 h; inhibition, % (test concentration not listed); 37,000 tested, 7.5% active; AID 2330; in the data active means inhibition above about 80%; inconclusive means no clear call, values can overlap the other calls
# PD-1 reversal – activators reversing PD-1 mediated T-cell inhibition; primary human CD4 T cells, PD-L1 beads, CellTiter-Glo 96 h; activation, % (test concentration not listed); 29,000 tested, under 10 active; AID 2316; call rule not given here;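 further: 0% = median vehicle wells and 100% = positive control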
# YB-1 expression – YB-1 expression inhibition; AID 434959; delta delta Cp (YB-1 minus CDIP) (test concentration not listed); U2OS, qRT-PCR YB-1 vs CDIP delta delta Cp, 16 h; stronger effect = higher value; zero = DMSO, each unit about twofold; 30,000 tested, 0.37% active;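 active means delta delta Cp rounded down to an integer at or above 3, about 3 SD of DMSO wells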;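 further: higher means less YB-1 transcript or more CDIP transcript relative to DMSO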
# ROS inducer – raises reactive oxygen species in U2OS cancer cells | U2OS ROS induction, H2DCF-DA fluorescence | ROS induction (% of piperlongumine), % at 10 µM | 46,000 tested, 2% active; in the data active means ROS induction above about 79%, passing the limit was not always enough; inconclusive means no clear call, values can overlap the other calls;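 further: 0% = DMSO vehicle median and 100% = reference compound median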
# An asterisk follows results filed as active; u = inconclusive; x = not tested or not shown. The sample as a whole holds a higher share of hits than the screen did.
SMILES,NOMO-1 viab,PD-1 reversal,YB-1 expression,ROS inducer
Cc1ccc(S(=O)(=O)N(C)C[C@@H]2Oc3ccc(NC(=O)Nc4ccc5c(c4)OCO5)cc3CC(=O)N([C@@H](C)CO)C[C@@H]2C)cc1,108*,x,0.54,20
CCN(CC)CC(O)Cn1c2c(c3ccccc31)CCCC2=O (configuration not stated),21,3,x,-9
c1ccc(-c2ccc3c(n2)CCc2ccccc2-3)cc1,22,-1,-0.19,107*
C[C@@H]1CCCCO[C@@H](CN(C)Cc2ccc(C(F)(F)F)cc2)[C@@H](C)CN([C@H](C)CO)C(=O)c2cc(NC(=O)CCCCCC(=O)Nc3ccccc3N)ccc2O1,125*,1,-0.32,45
C[C@@H]1CN([C@@H](C)CO)C(=O)c2cc(NC(=O)Nc3ccc(C(F)(F)F)cc3)ccc2O[C@H]1CN(C)Cc1ccc(C(=O)Nc2ccccc2N)cc1,11,0,0.43,9
Cc1ccc(S(=O)(=O)Nc2ccc3c(c2)CC(=O)N([C@@H](C)CO)C[C@H](C)[C@@H](CN(C)Cc2ccc(C(F)(F)F)cc2)O3)cc1,98*,0,-0.3,45
C[C@H](CO)N1C[C@H](C)[C@@H](CN(C)Cc2ccc(Cl)c(Cl)c2)Oc2c(NC(=O)Nc3cccc4ccccc34)cccc2C1=O,115*,-5,-0.57,0
O=C(NCc1ccccn1)/C(=C/c1ccccc1Cl)c1ccccc1,x,x,x,-19
Cc1ccc(Nc2ccc3noc4c3c2C(=O)c2ccccc2-4)cc1,127*,-3,0.26,58
O=C(CN1C(=O)C2C3C=CC(C3)C2C1=O)Nc1ccc2ncccc2c1 (configuration not stated),x,x,x,-21
C[C@@H]1CN([C@H](C)CO)C(=O)c2cccc(NC(=O)c3nc4ccccc4s3)c2O[C@H]1CN(C)Cc1ccc2c(c1)OCO2,98*,-5,-0.13,x
C[C@H]1CN([C@@H](C)CO)C(=O)c2cc(NC(=O)NC3CCCCC3)ccc2O[C@H]1CN(C)Cc1ccncc1,100*,1,0.16,-6
CC(C)(C)OC(=O)Nc1cccc(/C=N/NC(=O)c2ccccn2)c1,x,x,-0.089,-2
O=C(c1cccc(N2C(=O)c3ccccc3C2=O)c1)N1CCCCC1,x,x,x,2
COCCOC(=O)N1C(=O)[C@@]2(c3cc(C#CCC(C(=O)OC)C(=O)OC)ccc31)[C@H](c1ccccc1OCCO)N1[C@H](c3ccccc3)[C@H](c3ccccc3)OC(=O)[C@H]1[C@@H]2C(N)=O,x,x,0.25,407*
C[C@@H]1CN([C@H](C)CO)C(=O)Cc2cc(NS(=O)(=O)c3ccc(F)cc3)ccc2O[C@H]1CN(C)Cc1ccc(C(F)(F)F)cc1,127*,-3,-0.16,207*
C[C@@H]1CN([C@@H](C)CO)C(=O)Cc2cc(NC(=O)CCCCCC(=O)Nc3ccccc3N)ccc2O[C@@H]1CN(C)Cc1ccncc1,34,0,-0.22,-8
COc1ccc(CN(C)C[C@H]2Oc3ccc(NC(=O)CCCCCC(=O)Nc4ccccc4N)cc3CC(=O)N([C@@H](C)CO)C[C@@H]2C)cc1,42,1,0.42,-3
COC(=O)c1ccc(NC(=O)C(C)C)cc1,x,x,x,-14
COCCOC(=O)N1C(=O)[C@@]2(c3cc(C#CC4=CCCCC4)ccc31)[C@H](c1ccccc1OCCO)N1[C@H](c3ccccc3)[C@H](c3ccccc3)OC(=O)[C@H]1[C@@H]2C(N)=O,x,x,-0.06,84*
COc1cc(/C=C\C(=O)O)cc(OC)c1OC,x,x,0.043,-5
OC(COCc1ccccc1)Cn1c2ccccc2c2ccccc21 (configuration not stated),89*,-3,-0.049,25
CCCCCCCCCC(O)CC(O)CC(O)CC1CC=CC(=O)O1 (configuration not stated),115*,-2,-0.088,36
Cc1ccc(S(=O)(=O)Nc2ccc3c(c2)CC(=O)N([C@H](C)CO)C[C@@H](C)[C@@H](CN(C)CC2CCCCC2)O3)cc1,97*,-5,0.18,-9
C[C@@H]1CCCCO[C@@H](CN(C)Cc2ccc(C(F)(F)F)cc2)[C@@H](C)CN([C@H](C)CO)C(=O)c2cc(NC(=O)CCC(F)(F)F)ccc2O1,24,0,0.14,155*
SMILES,NOMO-1 viab,PD-1 reversal,YB-1 expression,ROS inducer
C[C@H]1CN([C@@H](C)CO)C(=O)c2cc(NC(=O)Cc3ccccc3)ccc2O[C@@H]1CN(C)Cc1ccc2c(c1)OCO2,10,-1,0.52,55
COc1ccc(-n2c(N)c(-c3nc4ccccc4s3)c3nc(C#N)c(C#N)nc32)cc1,x,x,x,153*
Cc1ccc(S(=O)(=O)Nc2ccc3c(c2)C(=O)N([C@@H](C)CO)C[C@H](C)[C@@H](CN(C)C(=O)Nc2ccccc2)O3)cc1,23,0,-0.42,109*
CC(C)Cn1c(SCC(=O)Nc2ccc(F)cc2F)nc2ccccc2c1=O,26,-1,-0.62,11
C[C@@H]1CN([C@@H](C)CO)C(=O)Cc2cc(NC(=O)Nc3ccc4c(c3)OCO4)ccc2O[C@@H]1CN(C)C,16,2,0.26,99*
COc1ccc(C2=Nc3ccccc3SC(c3ccccc3)C2)cc1 (configuration not stated),113*,-1,-0.022,39
C=CCNC1=C2C[C@@H](C)C[C@H](OC)[C@H](O)[C@@H](C)/C=C(\C)[C@H](OC(N)=O)[C@@H](OC)C=C/C=C(/C)C(=O)NC(=CC1=O)C2=O,119*,x,-0.032,22
O=C(CSc1nnc2scc(-c3ccccc3)n12)c1ccc2c(c1)OCCO2,-3,2,x,1
CC1(C)CC[C@]2(C(=O)O[C@@H]3O[C@H](CO)[C@@H](O)[C@H](O)[C@H]3O)CC[C@]3(C)C(=CCC4[C@@]5(C)C[C@@H](O)[C@H](O)[C@@](C)(COC(=O)c6cc(O)c(O)c(O)c6)C5[C@H](O)C[C@]43C)[C@@H]2C1 (some centres not stated),109*,-1,0.3,-3
CC(C)(C)Nc1nc(Cl)nc(N(C#N)CN2C(=O)c3ccccc3S2(=O)=O)n1,x,x,x,94*
CCOC(=O)c1cn(CC)c2ccc(S(=O)(=O)N3CCc4ccccc4C3)cc2c1=O,x,x,x,-11
CC(C)n1c(SCC(=O)c2ccccc2)nc2cc(Cl)ccc21,x,x,x,13
C[C@H]1CN([C@@H](C)CO)C(=O)c2cccc(NC(=O)Nc3ccc4c(c3)OCO4)c2O[C@@H]1CN(C)Cc1ccc2c(c1)OCO2,6,x,0.02,9
CC(C)=CCc1c(O)cc(O)c2c(=O)cc(-c3ccc(O)cc3)oc12,94*,-2,-0.9,19
Cc1ccc(S(=O)(=O)N(C)C[C@@H]2Oc3ccc(NS(=O)(=O)c4ccccc4)cc3CC(=O)N([C@H](C)CO)C[C@@H]2C)cc1,2,-1,-0.81,130*
O=C1Nc2ccc(Br)cc2/C1=C/c1cc2c([nH]1)CCCC2,69,-1,-0.13,43
Nc1cc(=O)[nH]c(SCC(=O)Nc2ccc(F)cc2)n1,4,x,x,x
CC(N=Cc1nc2ccccc2n1C)C12CC3CC(CC(C3)C1)C2 (configuration not stated),x,x,x,-7
O=C(N/N=C/c1ccc2ccccc2c1)c1ccccn1,x,x,0.046,36
O=Cc1c2[nH]c3ccccc3c2cc2[nH]c3ccccc3c12,25,x,0.18,10
C=CCN1C(=O)[C@@]2(O[C@@H](CCO)[C@H]([Si](C)(C)c3ccc(OC)cc3)[C@H]2C)c2cc(I)ccc21,x,x,0.2,94*
